L3MBTL1 block: inhibitors of human L3MBTL1. actives 0.66% (n = 230,000). AlphaScreen L3MBTL1–H3K9me1 peptide binding. Q9Y468. Potency, µM (titrated, usually from 57.1 µM), for the others: at the highest dose activity, negative = inhibition, actives largely listed as inhibitors; note: % is set by controls: 0 for no effect and ±100 for the full control effect; nearly all actives have a fitted effect of over 60% in size
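Displacement of a biotinylated histone H3(1-15) peptide monomethylated at Lys9 (75 nM) from L3MBTL1 (50 nM) was measured by AlphaScreen after a 30 min room-temperature compound incubation; cefsulodin titration served as intraplate control.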
G9a block: G9a (human) methyltransferase inhibition; Potency, µM (titrated, usually from 102 µM), for the others: top-dose activity, negative = inhibition, hits mostly inhibitors; actives 8.8% (n = 350,000); G9a H3K9 monomethylation, AlphaScreen, 2 h; note: % is set by controls: 0 for no effect and ±100 for the full control effect; nearly all actives have a fitted effect of over 75% in size
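AlphaScreen detection with an anti-monomethyl H3K9 antibody quantified product after a 2 h room-temperature reaction containing 500 nM biotinylated H3K9 peptide, 20 µM SAM and 20 nM enzyme, which had been preincubated 15 min with compound.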
BAZ2B inh: BAZ2B (human) inhibition. Q9UIF8. AlphaScreen BAZ2B-H3K14Ac peptide displacement. Potency, µM (series often up to 114 µM), for the others: at the highest dose activity change, negative = inhibition, usual class: inhibitors. actives 4.4% (n = 360,000). AID 504333; note: % is set by controls: 0 for no effect and ±100 for the full control effect; nearly all actives have a fitted effect of over 60% in size
Target sequence (Q9UIF8 whole entry, looked up): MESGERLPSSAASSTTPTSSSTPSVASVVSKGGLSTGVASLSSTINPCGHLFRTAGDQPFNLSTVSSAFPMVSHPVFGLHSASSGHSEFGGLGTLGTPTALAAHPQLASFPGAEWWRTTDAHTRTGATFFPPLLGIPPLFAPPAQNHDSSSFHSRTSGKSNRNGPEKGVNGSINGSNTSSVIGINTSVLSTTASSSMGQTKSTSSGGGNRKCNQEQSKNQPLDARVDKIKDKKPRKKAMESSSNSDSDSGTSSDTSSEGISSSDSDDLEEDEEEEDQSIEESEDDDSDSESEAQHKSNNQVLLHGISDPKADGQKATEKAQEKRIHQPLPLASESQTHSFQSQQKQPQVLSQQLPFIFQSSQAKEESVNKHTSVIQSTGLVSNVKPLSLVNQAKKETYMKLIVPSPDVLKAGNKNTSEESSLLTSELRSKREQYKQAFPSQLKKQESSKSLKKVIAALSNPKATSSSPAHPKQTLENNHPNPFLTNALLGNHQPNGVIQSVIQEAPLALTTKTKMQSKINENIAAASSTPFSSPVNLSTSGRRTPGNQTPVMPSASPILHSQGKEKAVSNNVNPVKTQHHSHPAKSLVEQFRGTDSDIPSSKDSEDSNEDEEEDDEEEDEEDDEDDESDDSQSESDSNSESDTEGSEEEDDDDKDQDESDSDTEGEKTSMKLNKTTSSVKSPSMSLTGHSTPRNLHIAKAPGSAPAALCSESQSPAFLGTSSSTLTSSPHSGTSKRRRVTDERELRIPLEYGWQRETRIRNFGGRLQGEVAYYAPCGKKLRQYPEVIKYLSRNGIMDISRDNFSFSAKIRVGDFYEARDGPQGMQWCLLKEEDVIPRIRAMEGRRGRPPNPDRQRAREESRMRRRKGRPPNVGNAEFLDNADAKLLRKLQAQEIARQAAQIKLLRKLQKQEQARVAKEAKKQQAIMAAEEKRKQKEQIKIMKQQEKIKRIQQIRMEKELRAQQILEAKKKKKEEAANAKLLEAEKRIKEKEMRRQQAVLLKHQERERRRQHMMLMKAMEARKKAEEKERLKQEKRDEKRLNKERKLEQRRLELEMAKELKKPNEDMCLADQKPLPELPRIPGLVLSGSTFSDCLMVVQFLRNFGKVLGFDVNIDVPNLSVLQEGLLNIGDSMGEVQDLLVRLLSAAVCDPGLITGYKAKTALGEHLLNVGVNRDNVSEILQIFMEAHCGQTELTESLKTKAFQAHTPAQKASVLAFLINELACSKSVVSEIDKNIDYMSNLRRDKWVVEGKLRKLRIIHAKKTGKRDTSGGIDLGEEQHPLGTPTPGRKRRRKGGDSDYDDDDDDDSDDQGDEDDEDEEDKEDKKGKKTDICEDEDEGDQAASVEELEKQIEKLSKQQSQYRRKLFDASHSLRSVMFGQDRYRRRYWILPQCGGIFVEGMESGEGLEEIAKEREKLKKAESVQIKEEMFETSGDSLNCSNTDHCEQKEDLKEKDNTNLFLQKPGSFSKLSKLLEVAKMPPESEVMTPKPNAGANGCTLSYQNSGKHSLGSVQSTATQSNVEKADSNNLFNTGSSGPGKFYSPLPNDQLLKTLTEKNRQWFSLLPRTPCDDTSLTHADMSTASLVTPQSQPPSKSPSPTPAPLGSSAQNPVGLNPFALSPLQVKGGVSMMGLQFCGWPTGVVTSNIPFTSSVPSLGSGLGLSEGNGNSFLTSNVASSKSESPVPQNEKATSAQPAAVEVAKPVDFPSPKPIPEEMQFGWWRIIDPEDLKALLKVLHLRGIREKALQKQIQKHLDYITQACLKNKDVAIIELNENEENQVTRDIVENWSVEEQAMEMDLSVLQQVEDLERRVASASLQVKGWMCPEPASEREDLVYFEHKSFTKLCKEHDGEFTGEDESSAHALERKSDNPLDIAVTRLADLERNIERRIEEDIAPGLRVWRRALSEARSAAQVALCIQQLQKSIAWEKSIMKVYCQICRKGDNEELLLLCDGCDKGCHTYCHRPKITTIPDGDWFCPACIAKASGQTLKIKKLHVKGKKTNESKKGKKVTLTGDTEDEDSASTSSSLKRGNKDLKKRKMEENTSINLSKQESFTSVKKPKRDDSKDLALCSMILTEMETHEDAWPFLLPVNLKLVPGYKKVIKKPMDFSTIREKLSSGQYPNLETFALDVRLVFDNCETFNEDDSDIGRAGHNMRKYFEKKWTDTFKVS
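In this displacement format the biotinylated H3(5-23) peptide acetylated at Lys14 serves as ligand at 50 nM, with BAZ2B at 50 nM in PBS pH 7.4 containing 0.01% Tween-20. Donor and acceptor beads are 10 ug/mL final.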
JMJD2A Tudor: blocks the human JMJD2A Tudor domain; AlphaScreen JMJD2A-Tudor / H3K4me3 peptide binding; Potency, µM (top dose mostly 114 µM), without a hit: at the highest dose activity change, negative = inhibition, most hits filed as inhibitors; actives 4.4% (n = 390,000); O75164; note: % is set by controls: 0 for no effect and ±100 for the full control effect; nearly all actives have a fitted effect of over 50% in size
HP1b binding inh: HP1-beta chromodomain-methylated histone interaction inhibition | P83916 | AlphaScreen HP1-beta / biotin-H3K9me3 peptide binding | Potency, µM (doses to about 114 µM), inactives show top-dose activity change, negative = inhibition, most hits filed as inhibitors | actives 0.56% (n = 390,000) | AID 540317; note: nearly all actives have a fitted effect of over 70% in size
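AlphaScreen: HP1-beta (50 nM) preformed 30 min with biotin-H3(1-18)K9me3 peptide (50 nM) in PBS pH 7.4, 0.01% Tween-20. Compound added for 30 min at RT, then streptavidin donor/nickel chelate acceptor beads (10 ug/mL) for 30 min.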
Sfp PPTase inh: blocks B. subtilis Sfp PPTase activity | Q9F4F7 | actives 3.5% (n = 310,000) | Biochemical Sfp PPTase activity, qHTS | AID 1490 | Potency, µM, without a hit: largest response in the series, negative = inhibition, most hits filed as inhibitors;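 note: the enzyme is Sfp with the accession as filed and its product quenches rhodamine fluorescence; 0% = enzyme reaction without inhibitor and -100% = no enzyme wells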
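Compounds were incubated with enzyme (final 15 nM) for 15 min at room temperature before substrate addition started the reaction. Fluorescence at 525 nm excitation, 598 nm emission was recorded immediately and after 30 minutes.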
* = called active by the depositor; ? = inconclusive; · = no result given; [ ] = remark or other dose. Rows were chosen to be rich in hits. Some 12% of all compounds tested hit in one or more screens of this group. Calls come from the whole dose curve; as a rule, active = well fitted curve in the direction sought with a large enough effect; inconclusive = small, poorly fitted or top-dose-only effect, or another doubt; inactive = no such curve, though single readings can be large; an effect the other way counts as inactive or inconclusive. Potency is the fitted concentration of half-maximal effect.

SMILES	L3MBTL1 block	G9a block	BAZ2B inh	JMJD2A Tudor	HP1b binding inh	Sfp PPTase inh
Cc1cc(Cl)c(OCCCCNC(C)(C)C)c(Br)c1	-4%	8.9µM*	?	·	·	-21%
Cc1ccccc1C(=O)NC(=S)Nc1cccc(NC(=O)C(C)C)c1	0%	8.9µM*	-11%	?	20%	4%
CCN(CC)C(=O)CC(c1ccccc1)c1ccco1 (stereo unspecified)	-1%	?	0%	-28%	23%	-16%
CC(=O)n1nc(-c2ccccc2)nc1NCc1ccc(N(C)C)cc1	-19%	-128%[59 µM]	25µM*	35µM*	?	-20%
CCOC(=O)C1(C)Oc2ccccc2C(c2ccc(OC)cc2)=C1C(=O)OC (stereo unspecified)	6%	37%	·	17%	65%	-18%
CSc1ccc(/C=N/NC(=O)c2ccc(C)c(C)c2)cc1	-13%	-4%[59 µM]	50µM*	?	18%	-21%
CC1CCc2c(sc3nnn(CCCCOc4ccc(Cl)cc4)c(=O)c23)C1 (stereo unspecified)	·	13µM*	-24%	?	74%	·
Cc1ccc(C(c2cc(Cl)c3cccnc3c2O)N2CCN(C)CC2)cc1 (stereo unspecified)	·	3.5µM*	22µM*	45µM*	?	35µM*
COC(=O)C1=C(C)N(Cc2ccc(C)cc2)C(=O)C1	-3%	-8%	1%	-1%	25%	10%
CN(CCOc1ccccc1)CC(=O)Nc1cccc(C#N)c1	·	19%	11%	4%	39%	6%
O=c1[nH]c(CN2CCN(c3ccc([N+](=O)[O-])cc3)CC2)nc2ccsc12	·	8%[59 µM]	?	?	5%	-10%
O=[N+]([O-])c1cc(-c2nc(-c3ccccc3)no2)ccc1N1CCCC1	·	-32%[59 µM]	1%	-1%	42%	·
Oc1ccccc1C=Nc1cccc2ccccc12	8%	?	-27%	-7%	29%	1%
O=[N+]([O-])c1ccc(N2CCN(CC3CCCCC3)CC2)cc1	1%[2.29 µM]	-10%[0.501 µM]	56µM*	18µM*	?	-25%
COc1ccccc1OCCCCNC(C)(C)C	2%	4%[59 µM]	·	-11%	8%	0%
C[n+]1cnn2c1SCC1(COC1)C2	4%	35µM*	-2%	25µM*	4%	3%
CCN1C(=O)/C(=C/C=C2\C=CN(CC)c3ccccc32)SC1=S	-18%	8.9µM*	2µM*	?	3.5µM*	45µM*
CCCCCCn1c(-c2cccs2)n[nH]c1=S	-13%	5.6µM*	-23%	28µM*	-15%	-14%
CCC(=O)NNC(=O)CCC(=O)Nc1ccc(C)cc1C	36%	15%	-10%	-19%[11.4 µM]	-9%	11%
O=C(OCCN1CCCCC1)c1cccc(F)c1	·	?	-17%	-16%	62%	3%
O=c1cc(-c2ccccc2)oc2ccccc12	6%	-1%[12.7 µM]	-5%	-12%	25%	·
O=C(COC(=O)c1cccs1)NCc1ccco1	?	?	50µM*	35µM*	50µM*	-3%
COc1cc(NS(=O)(=O)c2ccc(NC(=O)COc3ccccc3Cl)cc2)nc(OC)n1	·	?	11%	-26%	55%	-11%
COc1cc(NC(=O)c2cccnc2SC)cc(OC)c1OC	-5%	16%	-3%	-8%[57.1 µM]	49%	18%
COC(=O)C1=C(C)NC(C)=C([N+](=O)[O-])[C@H]1c1ccccc1C(F)(F)F	·	·	·	·	·	15%
SMILES	L3MBTL1 block	G9a block	BAZ2B inh	JMJD2A Tudor	HP1b binding inh	Sfp PPTase inh
CCOC(=O)c1[nH]c(CN2CCN(c3ccc(OC)cc3)CC2)c(C(=O)OCC)c1C	·	22µM*	14µM*	50µM*	45µM*	8%
Cc1ccc(C)c2[nH]c(=O)c(CCNC(=O)c3ccc(Br)o3)cc12	·	·	·	-19%	39%	·
S=c1nc(-c2cc(Cl)cc(Cl)c2)[nH][nH]1	5%	22µM*	-5%	79µM*	-1%	40µM*
CCc1nn2c(=O)c(S(=O)(=O)Nc3ccc(C)c(C)c3)c(C)nc2s1	·	?	?	-13%	4%	·
CN(CC(=O)NCCc1ccc(S(N)(=O)=O)cc1)Cc1c(F)cccc1Cl	·	50µM*	22%	-3%	20%	10%
Oc1c(C(c2ccco2)N2CCN(C(c3ccccc3)c3ccccc3)CC2)sc2ncnn12 (stereo unspecified)	·	18µM*	?	?	-4%	50µM*
CCCC(=O)N(CCN1CCOCC1)c1nc2c(OC)ccc(OC)c2s1	·	?	-28%	-24%	67%	7%
Cc1ccc(S(=O)(=O)N(C)C)cc1NC(=O)COC(=O)CN1C(=O)c2ccccc2C1=O	1%	1%[12.7 µM]	-3%	-17%	9%	·
CS(=O)(=O)Nc1cccc(-c2ccc3ncnc(NCc4cccnc4)c3c2)c1	·	·	·	·	·	24%
Cc1onc(-c2c(F)cccc2Cl)c1C(=O)N1CCSCC1	-2%	50µM*	-11%	7%	45%	9%
O=C(Nc1ccc(Nc2ccccc2)cc1)c1cc([N+](=O)[O-])ccc1Cl	-20%	-23%	40µM*	?	19%	14%
Cc1ccccc1-c1nc2c3ccccc3nc(=S)n2[nH]1	·	4%	?	-16%	43%	-22%
COc1ccc(-c2[nH]c(-c3ccc4c(c3)OCO4)nc2-c2ccccc2)cc1	-23%	?	?	?	-21%	8%
CCCCn1c(=O)n(-c2ccc(Br)cc2F)c(=O)c2c3c(sc21)CN(C(C)=O)CC3	·	-1%[59 µM]	-27%	-15%	33%	·
Oc1ccc(N2CCN(Cc3cc4c(cc3Br)OCCO4)CC2)cc1	·	1.8µM*	40µM*	35µM*	?	50µM*
C=CCN1/C(=C2/SC(=S)N(C)C2=O)Sc2ccccc21	-1%	40µM*	?	·	·	-12%
COc1cccc(Nc2ncc3nc(C)c(=O)n(C)c3n2)c1	·	7%[0.501 µM]	·	·	·	12%
COc1cc([N+](=O)[O-])ccc1-c1ccc(C(=O)Nc2ccc(NC(C)=O)cc2)o1	-12%	8.9µM*	-8%	-9%	25%	10µM*
